From a collection of fitness landscapes (doi:10.1126/science.1257360)
The full ranking holds about 140,000 sequences; the median of “enrichment ratio after two sorts for PhoP signalling” is about 0, and the highest 2% start at about 11. The sample holds the highest values, similar sequences and a random draw of the others, so the mix is not that of the screen.

B1: PhoQ; a variant is named by its letters at X, in order, P23837 (parent)
chain: MKKLLRLFFPLSLRVRFLLATAAVVLVLSLAYGMVALIGYSVSFDKTTFRLLRGESNLFYTLAKWENNKLHVELPENIDKQSPTMTLIYDENGQLLWAQRDVPWLMKMIQPDWLKSNGFHEIEADVNDTSLLLSGDHSIQQQLQEVREDDDDAEMTHSVAVNVYPATSRMPKLTIVVVDTIPVELKSSYMVWSWFIYVLSANLLLVIPLLWVAAWWSLRPIEALAKEVRELEEHNRELLNPATTRELTSLVRNLNRLLKSERERYDKYRTTLTDLTHSLKTPLXXLQXXLRSLRSEKMSVSDAEPVMLEQISRISQQIGYYLHRASMRGGTLLSRELHPVAPLLDNLTSALNKVYQRKGVNISLDISPEISFVGEQNDFVEVMGNVLDNACKYCLEFVEISARQTDEHLYIVVEDDGPGIPLSKREVIFDRGQRVDTLRPGQGVGLAVAREITEQYEGKIVAGESMLGGARMEVIFGRQHSAPKDE

Variants of: B1
Experiment: enrichment ratio after two sorts for PhoP signalling (ratio (wild type AVST 3.29)); higher = more functional
Settings: with PhoP (E. coli)

Variant | enrichment ratio
WHNW | ≤ 0.25
WMSA | ≤ 0.25
HCSR | ≤ 0.25
TYDS | ≤ 0.25
MLEL | ≤ 0.25
MVHV | ≤ 0.25
MVYK | 17.6
MVIV | ≤ 0.25
MVYD | ≤ 0.25
MVAN | 15.8
MVYI | ≤ 0.25
MVPY | ≤ 0.25
MVWN | 13.3
MVNL | ≤ 0.25
MVAV | 11.4
GVAN | ≤ 0.25
MVPA | ≤ 0.25
GDLC | 1.96
LWEG | ≤ 0.25
RTKT | ≤ 0.25
QLML | ≤ 0.25
KICA | ≤ 0.25
LLMY | ≤ 0.25
FMIW | ≤ 0.25

Variant | enrichment ratio
YMVF | ≤ 0.25
NLLC | ≤ 0.25
MVAG | 12.7
MVMG | 1.65
MVTG | ≤ 0.25
LDKC | ≤ 0.25
PPTY | ≤ 0.25
TEGP | ≤ 0.25
TETH | 10.3
HPGH | ≤ 0.25
QEIH | ≤ 0.25
TEIH | 11.4
NESH | ≤ 0.25
TEYH | 20.6
VEIH | ≤ 0.25
TEGH | 18.1
HPYH | ≤ 0.25
TEES | ≤ 0.25
TESH | 32.2
DYRT | ≤ 0.25
NIFH | ≤ 0.25
YEYG | ≤ 0.25
TSWM | 16.2
KSWM | ≤ 0.25

Variant | enrichment ratio
TSAM | 13.8
MMWM | ≤ 0.25
TSGM | 19.2
NSAM | ≤ 0.25
TSTM | 25.6
MMTM | 10.9
NVTM | ≤ 0.25
KSAM | ≤ 0.25
KSGM | ≤ 0.25
MMGM | 1.99
HFPI | ≤ 0.25
TFKM | ≤ 0.25
INVC | ≤ 0.25
KVGI | ≤ 0.25
GLDQ | ≤ 0.25
DESQ | ≤ 0.25
RFAC | ≤ 0.25
SQGF | 0.381
STGF | 11.4
KYMF | ≤ 0.25
SEMF | 20.6
SEGF | 12.8
STMF | 11.1
STHF | ≤ 0.25

Variant | enrichment ratio
KYGF | ≤ 0.25
SRGF | 0.392
MQAN | 2.41
VFHF | ≤ 0.25
QYTY | ≤ 0.25
GGWG | ≤ 0.25
IALA | ≤ 0.25
AVFF | ≤ 0.25
YVCH | 0.383
GERH | ≤ 0.25
DKRH | ≤ 0.25
HILM | ≤ 0.25
SRLM | 8.53
GYLM | ≤ 0.25
SFLM | 4.5
GTLM | 14.5
GALM | 12.1
GMLM | 1.25
SNLM | 12
SELM | 15.6
LTLM | 2.03
SLLM | 6.84
SILM | 0.906
SPGC | ≤ 0.25

Variant | enrichment ratio
GWTC | ≤ 0.25
WFGV | ≤ 0.25
IFGQ | ≤ 0.25
VSCI | 7.51
VLVC | ≤ 0.25
SCAA | 5.68
PIFW | 1.39
LQRE | ≤ 0.25
NQHW | ≤ 0.25
SALM | 12.7
QCLM | ≤ 0.25
KQLM | ≤ 0.25
YTLM | 9.3
ITLM | 8.61
VCLM | 4.34
TTLM | 16.5
IILM | 0.265
GCLM | 16.5
ATLM | 21.4
YLIN | ≤ 0.25
MTRF | ≤ 0.25
FHGK | ≤ 0.25
PTLY | ≤ 0.25
EFRH | ≤ 0.25

Variant | enrichment ratio
APYT | ≤ 0.25
YSRL | ≤ 0.25
LVSS | ≤ 0.25
DSTR | ≤ 0.25
IRCW | ≤ 0.25
TYHN | ≤ 0.25
GEDL | ≤ 0.25
GIYR | ≤ 0.25
GILM | 15.7
MNLM | 15.1
GNLM | 17.5
GFLM | 2.69
VYLM | ≤ 0.25
GIPM | ≤ 0.25
VFLM | ≤ 0.25
TNLM | 2.74
VNLM | 22.6
LNLM | ≤ 0.25
MCLM | 6.74
AYGP | ≤ 0.25
WTPP | ≤ 0.25
ECHD | ≤ 0.25
DMYC | ≤ 0.25
TAWF | 5.36

Variant | enrichment ratio
GYWP | ≤ 0.25
GPLY | ≤ 0.25
GKLA | ≤ 0.25
SPLM | ≤ 0.25
MNPM | ≤ 0.25
GKLM | 12.5
MPLM | ≤ 0.25
MMLM | ≤ 0.25
GKVM | ≤ 0.25
STLM | 11.2
MNCK | ≤ 0.25
MNIM | 12.3
MTLM | 13.8
WSKW | ≤ 0.25
HRWY | ≤ 0.25
RRQK | ≤ 0.25
PAKQ | ≤ 0.25
VEYL | ≤ 0.25
MFKL | ≤ 0.25
KGPS | ≤ 0.25
KVQA | ≤ 0.25
KFTV | ≤ 0.25
SDTV | 13.5
NAMF | ≤ 0.25

Variant | enrichment ratio
SMDV | ≤ 0.25
SVDV | ≤ 0.25
KITV | ≤ 0.25
KAMF | ≤ 0.25
SRTV | ≤ 0.25
SYTV | 0.308
SVTV | 11.3
SMTV | 11.4
SAMF | 14.8
YFHI | ≤ 0.25
TFLR | 0.372
GGFA | ≤ 0.25
GQMI | ≤ 0.25
LTAP | ≤ 0.25
RPSV | ≤ 0.25
WEGK | ≤ 0.25
QYAI | ≤ 0.25
SQGD | ≤ 0.25
SITV | 11.8
TETV | 17.9
KYTV | ≤ 0.25
STMD | 9.32
NETV | 8.86
SQMD | 17.4

Variant | enrichment ratio
KSTV | ≤ 0.25
QETV | ≤ 0.25
SPTV | ≤ 0.25
AKTV | 5.31
TKTV | 20
RQLF | ≤ 0.25
MHPM | ≤ 0.25
IVSV | ≤ 0.25
LDYS | ≤ 0.25
PIMI | ≤ 0.25
YPRI | ≤ 0.25
KIFY | ≤ 0.25
TSTV | 26.5
KYAV | ≤ 0.25
NVTV | ≤ 0.25
SSTV | 10.5
STIV | 11.9
YTIV | 0.385
WIAV | ≤ 0.25
STIS | 8.13
SLTV | 10.4
SIAV | 12.2
SETV | 14.9
MMTV | ≤ 0.25

Variant | enrichment ratio
GKTV | ≤ 0.25
KFQS | ≤ 0.25
SNDT | ≤ 0.25
RWGI | ≤ 0.25
EKED | ≤ 0.25
VMLL | ≤ 0.25
GWEH | ≤ 0.25
NLWG | ≤ 0.25
DHDD | ≤ 0.25
KRSK | ≤ 0.25
APEA | ≤ 0.25
HQMW | ≤ 0.25
STMV | 12.8
KYMV | ≤ 0.25
SAMV | 14.1
SPMV | ≤ 0.25
SWMV | ≤ 0.25
SIWV | ≤ 0.25
KAMA | ≤ 0.25
SAMA | 12.3
SAFA | ≤ 0.25
SAPV | 5.29
SIMV | 13.6
SAQV | 0.569

Variant | enrichment ratio
ILLG | ≤ 0.25
KTTK | ≤ 0.25
TRRW | ≤ 0.25
QYNE | ≤ 0.25
MVYP | ≤ 0.25
NQPT | ≤ 0.25
QHTM | ≤ 0.25
YDVW | ≤ 0.25
KTCA | ≤ 0.25
PMGE | ≤ 0.25
SQMW | ≤ 0.25
KQMV | ≤ 0.25
SQMV | 22.1
YHTC | ≤ 0.25
AIIH | 2.68
AEIH | 60.7
AHIH | ≤ 0.25
ADCC | 4.94
AEWS | 8.72
AECF | 2.16
AEWH | 22.3
AECC | 16.3
AEFH | 1.2
AIWH | ≤ 0.25

Variant | enrichment ratio
AWCH | ≤ 0.25
AECH | 16.5
MYMC | ≤ 0.25
KQLY | ≤ 0.25
MMRL | ≤ 0.25
RHKQ | ≤ 0.25
HNLQ | ≤ 0.25
IHWA | ≤ 0.25
AEQH | ≤ 0.25
AEGP | ≤ 0.25
AEYH | ≤ 0.25
AEKH | ≤ 0.25
AEGH | 12.9
AEMH | 36.8
EVPD | ≤ 0.25
EPIP | ≤ 0.25
GGMS | 1.56
DEEV | ≤ 0.25
TGMS | 12.8
PGMG | ≤ 0.25
NGMS | ≤ 0.25
TGEV | 26.6
YYMV | ≤ 0.25
YTMV | 12.2

Variant | enrichment ratio
TGMG | 17.2
QPMV | ≤ 0.25
NGMG | ≤ 0.25
GGEV | ≤ 0.25
PEIA | ≤ 0.25
HVSH | ≤ 0.25
FEHR | ≤ 0.25
ENVM | ≤ 0.25
LMNE | ≤ 0.25
WNVD | ≤ 0.25
RCTL | ≤ 0.25
RGMV | ≤ 0.25
ICIV | ≤ 0.25
ICMW | ≤ 0.25
NGMV | 14
NGIV | ≤ 0.25
GGMV | 5
ICMV | 13.2
NGMD | ≤ 0.25
TGMV | 12.7
